A short description of assay [1]: HepG2 liver cancer cell viability effects, profiling panel, resazurin fluorescence, 24 h, PK04 Diversity Set (AID 1172). Particulars: higher = more signal.
A short description of assay [2]: basal S. cerevisiae growth modulation, no modifier, primary screen, OD600, strain BY4716, 24 h, basal condition (AID 1173). Conditions: OD600, 24 h, higher = more signal, called active from +8 up or from −8 down.
Assay [3] in a line: MM1S myeloma cell viability, profiling panel, resazurin fluorescence, basal, 24 h, PK04 Diversity Set (AID 1174). Conditions: higher = more signal, called active from +8 up or from −8 down.
Assay [4] has as its target Dihydroorotate dehydrogenase (quinone), mitochondrial (Plasmodium falciparum (isolate 3D7)) (UniProt Q08210). In words: PfDHODH enzyme inhibitors, primary screen, biochemical, C-terminal His tag, absorbance 600 nm (AID 1175).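 Note: recombinant parasite enzyme with a five histidine tag at its C terminus.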 Particulars: DCIP absorbance 600 nm, higher = more signal, called active from +8 up or from −8 down.
A short description of assay [5]: P. aeruginosa biofilm formation inhibitors, primary screen, strain PAO1, LB-PBS medium, absorbance 600 nm (AID 1176). Particulars: P. aeruginosa PAO1 growth/biofilm, A600, 12 h; higher = more signal.
A short description of assay [6]: S. cerevisiae RM11-1a growth modifiers, primary screen, strain RM11-1a, OD600, basal, 24 h (AID 1177).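 Note: cultures grown under basal conditions with no added stressor.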 Conditions: OD600, 24 h, higher = more signal, called active from +8 up or from −8 down.
Assay [7] in a line: E. coli acrAB mutant growth effects, primary screen, E. coli filamentation inducers, strain DRC39, OD650, 24 h (AID 1178).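 Note: growth measured as culture turbidity by optical density at 650 nm.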 Particulars: higher = more signal, called active from +8 up or from −8 down.
Assay [8] in a line: E. coli acrAB mutant growth effects, primary screen, E. coli filamentation inducers, strain DRC39, OD650, 48 h (AID 1179).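 Note: screen aims at cell division blockers that make cells filament.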 Conditions: E. coli DRC39 delta-acrAB growth, higher = more signal, called active from +8 up or from −8 down.
A short description of assay [9]: RPMI8226 myeloma cell viability, profiling panel, resazurin fluorescence, basal, 24 h, PK04 Diversity Set (AID 1180).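 Note: RPMI8826 multiple myeloma cell line at 5000 cells per well.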 Conditions: higher = more signal.
Assay [10] concerns the target E3 ubiquitin-protein ligase XIAP (Homo sapiens) (UniProt P98170). The experiment in a line: XIAP binders, primary screen, biophysical, small-molecule microarray, fluorescence 635 nm (AID 1181).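 Note: score merges 667 nm emission and signal to noise over triplicate slides.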 Conditions: small-molecule microarray binding, higher = more signal.
For assay [11], the system named is XIP peptide (Xip251-270) binding. In words: small-molecule binders of XIP peptide, primary screen, biochemical, small-molecule microarray, fluorescence 635/667 nm, 0.1 µg/mL protein (AID 1182). Particulars: fluorescent protein binding, 635 nm, higher = more signal, called active from +8 up or from −8 down.
Another assay concerns XIP peptide (Xip251-270). The experiment in a line: small-molecule binders of XIP peptide, primary screen, biochemical, small-molecule microarray, fluorescence 635/667 nm, 0.5 µg/mL protein (AID 1183). Particulars: small-molecule microarray binding, fluorescence 635 nm; higher = more signal.
Assay [12] can be described thus: Plasmodium falciparum growth inhibition, primary screen, strain 3D7, DAPI fluorescence, 100 nL (AID 1184).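 Note: parasites grown inside human red blood cells in medium with human serum.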 Particulars: P. falciparum 3D7 growth, 3 d, higher = more signal.
In assay [13] the target is Homeobox protein Hox-A13 (Mus musculus) (UniProt Q62424). The experiment in a line: inhibitors of HoxA13-DNA binding, primary screen, biochemical, fluorescence polarization, labeled oligonucleotide (AID 1185). Particulars: 15 min, higher = more signal, called active from +8 up or from −8 down.
The nature of assay [14]: inhibitors of hydroxyurea-induced Chk1 phosphorylation, primary screen, imaging, HeLa, phospho-Chk1 antibody, percent positive cells (AID 1186). Conditions: hydroxyurea-induced phospho-Chk1 immunofluorescence imaging, higher = more signal.
Assay [15] is described as follows: inhibitors of hydroxyurea-induced Chk1 phosphorylation, primary screen, imaging, HeLa, phospho-Chk1 nuclear intensity (AID 1187). Particulars: hydroxyurea-induced phospho-Chk1 immunofluorescence imaging, higher = more signal.

Calls of active or inactive are those of the source. Unless noted, the rule behind the calls is not given here.

Chain of Homeobox protein Hox-A13 (Mus musculus) (Q62424 whole entry, looked up): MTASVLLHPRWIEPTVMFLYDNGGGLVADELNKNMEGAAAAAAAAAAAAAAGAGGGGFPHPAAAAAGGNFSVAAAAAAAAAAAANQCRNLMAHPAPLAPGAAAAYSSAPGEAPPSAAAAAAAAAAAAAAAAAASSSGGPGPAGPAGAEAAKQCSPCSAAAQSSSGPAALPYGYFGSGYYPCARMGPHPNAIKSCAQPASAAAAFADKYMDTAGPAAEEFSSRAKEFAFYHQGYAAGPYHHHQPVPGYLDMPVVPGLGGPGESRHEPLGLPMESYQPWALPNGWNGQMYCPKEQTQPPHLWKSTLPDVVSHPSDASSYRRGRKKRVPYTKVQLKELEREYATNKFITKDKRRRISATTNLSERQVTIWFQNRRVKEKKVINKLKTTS
Chain of E3 ubiquitin-protein ligase XIAP (Homo sapiens) (P98170 whole entry, looked up): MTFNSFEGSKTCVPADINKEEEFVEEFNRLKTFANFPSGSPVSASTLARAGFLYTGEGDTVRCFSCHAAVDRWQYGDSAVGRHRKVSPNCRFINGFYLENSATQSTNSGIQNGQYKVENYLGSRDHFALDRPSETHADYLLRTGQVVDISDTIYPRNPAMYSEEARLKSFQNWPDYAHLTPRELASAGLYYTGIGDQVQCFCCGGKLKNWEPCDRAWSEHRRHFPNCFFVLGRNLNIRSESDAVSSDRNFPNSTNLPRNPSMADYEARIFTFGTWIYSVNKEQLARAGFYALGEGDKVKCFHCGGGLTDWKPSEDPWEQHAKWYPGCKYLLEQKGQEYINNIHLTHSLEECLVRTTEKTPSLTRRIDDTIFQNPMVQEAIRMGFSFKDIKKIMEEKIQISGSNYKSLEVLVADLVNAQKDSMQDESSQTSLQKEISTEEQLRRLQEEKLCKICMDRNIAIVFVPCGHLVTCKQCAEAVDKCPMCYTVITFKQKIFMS
Chain of Dihydroorotate dehydrogenase (quinone), mitochondrial (Plasmodium falciparum (isolate 3D7)) (Q08210 whole entry, looked up): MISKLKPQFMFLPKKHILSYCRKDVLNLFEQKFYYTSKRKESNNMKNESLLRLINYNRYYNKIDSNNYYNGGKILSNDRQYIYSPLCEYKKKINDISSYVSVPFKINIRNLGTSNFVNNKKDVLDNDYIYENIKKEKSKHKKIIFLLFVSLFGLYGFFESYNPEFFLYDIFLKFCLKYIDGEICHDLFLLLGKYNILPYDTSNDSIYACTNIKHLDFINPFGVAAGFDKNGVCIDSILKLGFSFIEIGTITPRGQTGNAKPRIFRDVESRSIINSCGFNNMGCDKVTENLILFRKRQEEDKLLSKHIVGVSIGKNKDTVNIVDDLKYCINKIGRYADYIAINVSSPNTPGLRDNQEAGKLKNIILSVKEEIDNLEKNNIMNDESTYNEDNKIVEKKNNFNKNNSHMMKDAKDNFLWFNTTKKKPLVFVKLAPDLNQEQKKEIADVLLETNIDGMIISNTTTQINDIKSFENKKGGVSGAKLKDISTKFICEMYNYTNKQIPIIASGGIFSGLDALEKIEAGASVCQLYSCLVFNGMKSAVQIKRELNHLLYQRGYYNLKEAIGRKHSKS

In the case of `COc1ccc(C#Cc2ccc3c(c2)[C@]2(C(=O)N3)[C@H](C(=O)N3CCc4cc(OC)c(OC)cc4C3)[C@H]3C(=O)O[C@H](c4ccccc4)[C@H](c4ccccc4)N3[C@@H]2c2ccc(OCCO)cc2)cc1`, the z-score in [1] is 0.0594; in assay [2] it was 2.37 (inactive); in assay [3] it was -0.0819 (inactive); in assay [5], 1.66 (inactive); in [6], 4.19 (inactive); in assay [7] it was 0.452 (inactive). In addition, the z-score in assay [8] is 0.593 (inactive); in assay [9], 1.5; in assay [12] it was -1.36; in assay [13] it was -2.71 (inactive); in assay [14] it was -0.122 (inactive); in assay [15], 2.93 (inactive). Further, the composite z-score in assay [4] is -1.04 (inactive); in [10], -0.209; in [11], 0.53 (inactive); in the assay with XIP peptide (Xip251-270), 0.598.
With `Cc1ccc(S[C@]2(C(=O)NCc3ccccc3)CC(=O)N(Cc3cc(C(F)(F)F)cc(C(F)(F)F)c3)[C@@H]2c2ccc(CO)cc2)cc1`, the z-score in assay [1] was -0.417; in assay [2] it was -0.248 (inactive); in [3] it was 0.133 (inactive); in assay [5], 0.711 (inactive); in [6], 1.43 (inactive); in assay [7], -0.244 (inactive). In addition, the z-score in [8] is -0.532 (inactive); in assay [9], 0.14; in [12], -0.398; in assay [13], -2.38 (inactive); in [14], 0.199 (inactive); in assay [15], 0.311 (inactive). For the same compound, the composite z-score in assay [4] was 1.01 (inactive); in assay [10], -0.228; in [11] it was -0.384 (inactive); with XIP peptide (Xip251-270), 0.365.
On to `COC(=O)[C@@]1(Cc2ccc(OC)cc2)[C@H]2c3cc(C(=O)N(C)C)n(Cc4ccc(OC)c(OC)c4)c3C[C@H]2CN1C(=O)c1ccccc1`, for which the z-score in assay [1] was -0.962; in assay [2], 2.46 (inactive); in assay [3], -1.67 (inactive); in assay [5] it was 0.964 (inactive); in assay [6] it was 2.19 (inactive); in assay [7], -0.558 (inactive). The z-score is 0.0309 (inactive) in assay [8]; -2.28 in assay [9]; -1.47 in assay [12]; -4.3 (inactive) in [13]; -0.225 (inactive) in assay [14]; 0.305 (inactive) in assay [15]. In addition, the composite z-score is 0.697 (inactive) in assay [4], 0.124 in assay [10], 0.811 (inactive) in assay [11] and 0.696 with XIP peptide (Xip251-270).
With `COc1ccc([Si](C)(C)[C@@H]2[C@@H](CCO)O[C@]3(C(=O)N(Cc4ccc(N5C(=O)c6cccc7cccc5c67)cc4)c4ccccc43)[C@H]2C)cc1`, the z-score in assay [1] was -0.454; in assay [2], 0.338 (inactive); in assay [3], -0.898 (inactive); in [5] it was 1.51 (inactive); in assay [6], 3.87 (inactive); in [7], 1.68 (inactive). Also, the z-score in assay [8] was 1.19 (inactive); in assay [9], -4.48; in assay [12], -2.68; in assay [13] it was -0.946 (inactive); in [14], -0.903 (inactive); in assay [15], -0.198 (inactive). For the same compound, the composite z-score is -0.774 (inactive) in [4], 0.0623 in assay [10], 0.476 (inactive) in assay [11] and 0.596 in the assay with XIP peptide (Xip251-270).
Consider `O=C(NCc1ccccc1)[C@@H]1c2ccccc2C(=O)N(Cc2cc(F)cc(C(F)(F)F)c2)[C@H]1c1ccc(CO)cc1`, for which the z-score is -0.745 in assay [1]; -0.633 (inactive) in assay [2]; -0.569 (inactive) in assay [3]; 0.472 (inactive) in [5]; -0.517 (inactive) in [6]; 0.771 (inactive) in assay [7]. Besides, the z-score in [8] was 0.675 (inactive); in [9], 0.127; in assay [12], -0.0341; in assay [13] it was -2.88 (inactive); in assay [14] it was -1.07 (inactive); in [15] it was -1.29 (inactive). Besides, the composite z-score in assay [4] was 0.131 (inactive); in assay [10], -0.0207; in assay [11] it was 0.818 (inactive); in the assay on XIP peptide (Xip251-270), 0.941.
As for `[N-]=[N+]=Nc1ccccc1[C@H]1OC(c2ccc(OCCCO)cc2)=N[C@@]1(CCS(=O)(=O)c1ccccc1)C(=O)N1CCOCC1`, the z-score in assay [1] is -0.512; in [2], 0.917 (inactive); in assay [3], -1.45 (inactive); in assay [5], 1.75 (inactive); in assay [6], 1.45 (inactive); in assay [7], 0.713 (inactive). Further, the z-score is 0.187 (inactive) in [8]; -1.33 in [9]; -2.04 in assay [12]; -1.14 (inactive) in assay [13]; -0.0149 (inactive) in assay [14]; 0.0382 (inactive) in assay [15]. In addition, the composite z-score in assay [4] was 0.499 (inactive); in assay [10] it was 0.389; in assay [11], 1.72 (inactive); in the assay on XIP peptide (Xip251-270), 0.562.
For the compound `COc1ccc([Si](C)(C)[C@@H]2[C@@H](CCO)O[C@]3(C(=O)N(Cc4ccccc4)c4ccc(N(C=O)c5ccccc5)cc43)[C@H]2C)cc1`, the z-score in assay [1] is -0.131; in [2], 1.59 (inactive); in assay [3] it was -1.54 (inactive); in [5], 3.19 (inactive); in [6], 5.4 (inactive); in [7], 1.23 (inactive). Further, the z-score was 0.843 (inactive) in assay [8]; -1.6 in [9]; -2.79 in [12]; -0.204 (inactive) in [13]; -1.32 (inactive) in assay [14]; -0.697 (inactive) in assay [15]. Further, the composite z-score in assay [4] was 0.186 (inactive); in assay [10], 0.0031; in [11], 0.581 (inactive); in the assay on XIP peptide (Xip251-270), 0.573.
As to `COC(=O)[C@@]1(Cc2ccc(F)cc2)[C@H]2c3cc(C(=O)N(C)C)n(Cc4ccccn4)c3C[C@H]2CN1C(=O)c1ccccc1`, the z-score in assay [1] was 1.15; in assay [2], 0.0864 (inactive); in [3], 0.548 (inactive); in assay [5] it was -0.126 (inactive); in [6] it was -0.319 (inactive); in [7] it was -0.389 (inactive). The z-score in assay [8] was -0.42 (inactive); in assay [9] it was 0.35; in assay [12], -0.393; in assay [13], -5.64 (inactive); in assay [14], 0.412 (inactive); in assay [15] it was 0.427 (inactive). The composite z-score in assay [4] is -0.171 (inactive); in assay [10] it was 0.332; in assay [11], -0.0593 (inactive); with XIP peptide (Xip251-270), 0.352.
For `Cc1c(NC(=O)/C(C#N)=C/C=C/c2ccccc2)c(=O)n(-c2ccccc2)n1C`, the z-score was -0.0273 in assay [1]; -0.0874 (inactive) in assay [2]; -0.335 (inactive) in assay [3]; 0.242 (inactive) in assay [5]; -0.74 (inactive) in assay [6]; 1.39 (inactive) in assay [7]. Further, the z-score is 0.0139 (inactive) in assay [8]; 0.161 in assay [9]; -0.582 in [12]; -1.5 (inactive) in assay [13]; 0.062 (inactive) in assay [14]; 0.214 (inactive) in assay [15]. The composite z-score in assay [4] was 0.316 (inactive); in [10] it was 0.313; in assay [11], -0.3 (inactive); with XIP peptide (Xip251-270), 0.559.

Source of the values: PubChem BioAssay.
